Screening results deposited in PubChem BioAssay by several laboratories.
Compounds with a hit are over-represented: about 0.5% of the library has one in this group of screens.
AddAB inh: less growth of phage-infected E. coli with AddAB; inhibition, % at 11.9 µM; AID 435030; E. coli expressing H. pylori AddAB, absorbance growth; hit rate 0.29% among 330,000; in the data active = inhibition above about 12%;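 also: 0% = vehicle wells of infected cells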
Tat export inh: inhibitors of E. coli Tat protein transport; inhibition, % at 10 µM; hit rate 0.036% among 340,000; E. coli MC4100 TorA-mCherry Tat export, fluorescence;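 active = mean replicate inhibition at least 50% and at least half of replicates individually reaching 50%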;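 also: exported cargo escapes ClpAP degradation while cytoplasmic cargo is degraded and loses fluorescence; 0% = median of neutral control wells and 100% = median of NaSCN control wells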
E coli growth-1: bacterial growth inhibition, counter-screen for AddAB inhibitors | hit rate 0.27% among 330,000 | inhibition, % at 11.9 µM | AID 449728 | E. coli V3065 growth, OD600 absorbance, 18 h;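 active = inhibition above the campaign's mean inhibition across all tested compounds plus 3 SD, cut at about 9.9% in these data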;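 also: uninfected addAB+ strain grown without phage in ampicillin broth; 0% = DMSO wells and 100% = ciprofloxacin 0.95 µg/ml wells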
E coli growth-2: E. coli growth inhibition. Escherichia coli growth, OD600, 23 h; stronger effect = lower value. OD600 absorbance (test concentration not listed). hit rate 0.21% among 330,000. AID 1053175;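 active = OD600 absorbance below the run mean of sample wells minus 3.6 SD, in any replicate, cut at about 0.56 in these data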
phage Ecoli inh: E. coli growth loss with phage present | growth absorbance | inhibition, % at 11.9 µM | hit rate 0.26% among 360,000 | AID 651602; in the data active = inhibition above about 11%
* marks the source's active call; other numbers are inactive results; ! = not active in a repeat.

`Nc1nc2ccccc2n1Cc1ccc(Cl)c(Cl)c1` gave AddAB inh 3.0, Tat export inh 13.4, E coli growth-1 3.3, E coli growth-2 0.439* and phage Ecoli inh -1.7.
Screening O=C(COc1c(Br)cc(Br)c2cccnc12)N1CCCCC1 returned AddAB inh -4.2, Tat export inh -11.4, E coli growth-1 -6.0, E coli growth-2 0.698 and phage Ecoli inh -4.9.
For CCOC(=O)C1=C(C)NC(=O)NC1c1ccc([N+](=O)[O-])o1 (stereo not drawn) the results were AddAB inh -1.5, Tat export inh 0.9, E coli growth-1 -1.8, E coli growth-2 0.693 and phage Ecoli inh 1.1.
O=[N+]([O-])c1ccc(/C=C/C2=NN(c3ccccc3)C(c3ccco3)C2)o1 (stereo not drawn) was read as Tat export inh -10.4, E coli growth-2 0.624 and phage Ecoli inh 19.9*.
Screening COCCN=c1scc(-c2ccco2)n1/N=C/c1ccc(O)c(O)c1O returned AddAB inh 8.6, Tat export inh 11.5, E coli growth-1 4.6 and phage Ecoli inh 8.6.
For Cc1nnc(SCC2=C(C(=O)O)N3C(=O)C(NC(=O)c4cccc(F)c4F)C3SC2)s1 (stereo not drawn) the results were AddAB inh -0.2, Tat export inh -1.7, E coli growth-1 -0.4, E coli growth-2 0.702 and phage Ecoli inh 3.3.
`Cc1ccc(S(=O)(=O)NN=Cc2ccc([N+](=O)[O-])o2)cc1C` gave E coli growth-2 0.475*.
Screening C#CCOCCOCCOCCNc1nc(N2CCN(C(=O)C(CCCCN)n3cc(CN)nn3)CC2)nc(N2CCN(C(=O)C(CCCN=C(N)N)n3cc(C(N)C(C)CC)nn3)CC2)n1 (stereo not drawn) returned E coli growth-2 0.726.
Nc1nc(F)nc2c1ncn2C1OC(CO)C(O)C1O (stereo not drawn) was read as E coli growth-2 0.454*!.
Screening CC1CN(C(C)CO)C(=O)c2cc(NS(C)(=O)=O)ccc2OC1CN(C)Cc1ccc(C(=O)O)cc1 (stereo not drawn) returned E coli growth-2 0.694.
`CC(=O)Nc1ccc(S(=O)(=O)N2CCN(c3cc(C(F)(F)F)ccn3)CC2)cc1` gave AddAB inh -0.8, Tat export inh 2.6, E coli growth-1 -2.4, E coli growth-2 0.11* and phage Ecoli inh 0.5.
Screening C#CCOCCOCCOCCNc1nc(N2CCN(C(=O)Cn3cc(CCO)nn3)CC2)nc(N2CCN(C(=O)C(C(C)CC)n3cc(CCCN=C(N)N)nn3)CC2)n1 (stereo not drawn) returned E coli growth-2 0.688.
For NS(=O)(=O)c1ccc(-c2ccc(/C=C3\C(=O)Nc4ccccc43)o2)cc1 the results were AddAB inh 3.5 and E coli growth-1 -1.2.
CN(C)CCOc1ccc(-c2c(-c3ccccc3)sc3ccccc23)cc1 was read as AddAB inh 0.2, Tat export inh 13.4, E coli growth-1 -0.8, E coli growth-2 0.336* and phage Ecoli inh 2.9.
`COC(=O)c1c(NC(=S)NN2CCN(C)CC2)sc2c1CCC(C)C2` (stereo not drawn) gave AddAB inh -3.0, Tat export inh 13.8, E coli growth-1 -5.1, E coli growth-2 0.485* and phage Ecoli inh 2.9.
Screening O=C(Nc1ccccc1SC(=O)c1ccccc1)c1ccccc1 returned phage Ecoli inh 1.1.
CSc1nc2cc(Oc3cccc(Cl)c3Cl)c(Cl)cc2[nH]1 was read as AddAB inh 1.1, Tat export inh -19.0, E coli growth-1 4.8, E coli growth-2 0.461* and phage Ecoli inh 3.2.
For CCn1cc(C(=O)NC2CCCCC2C)c(=O)c2ccc(C)nc21 (stereo not drawn) the results were AddAB inh 6.8, Tat export inh 2.4, E coli growth-1 1.9, E coli growth-2 0.0585* and phage Ecoli inh 2.0.
For CCOC(=O)N1CCN(Cc2ccc(O)c3ncccc23)CC1 the results were AddAB inh 2.0, E coli growth-1 3.4, E coli growth-2 0.75 and phage Ecoli inh 7.5.
For CSCCC(NC(=O)NCCC1=CCCCC1)C(=O)O (stereo not drawn) the results were E coli growth-2 0.701.
C=CCC(CC(=O)NCCO)C(=O)NC(COC(=O)C(CC=C)CC(=O)OC(C)(C)C)Cc1c[nH]c2ccccc12 (stereo not drawn) was read as E coli growth-2 0.674.
